This passage reports Potency results from PubChem BioAssay (NCATS).

Results filed as inconclusive are left out. Entries that show only a call come without a potency. Activity calls are given as the source filed them. Calls follow the shape of the dose curve; as a rule, active = well fitted inhibition curve with a large enough effect; inconclusive = small, poorly fitted or top-dose-only effect; inactive = flat fitted curve, though single readings scatter.
Potency is read from the fitted curve at half-maximal effect.

The target of the experiment is Phospholipid hydroperoxide glutathione peroxidase GPX4 (Homo sapiens) (UniProt P36969). The experiment in a line: Primary qHTS Assay for Inhibitors of Recombinant Selenoprotein Glutathione Peroxidase 4 (GPX4) (AID 1845192). Also: nearly all actives have a fitted effect of over 65% in size. Particulars: recombinant GPX4, GR-coupled NADPH fluorescence, 15 min; series mostly up to 50 µM. The source says: Assay Provider: Elias S.J. Arner MD PhD.
Chain of Phospholipid hydroperoxide glutathione peroxidase GPX4 (Homo sapiens) (P36969 whole entry, looked up): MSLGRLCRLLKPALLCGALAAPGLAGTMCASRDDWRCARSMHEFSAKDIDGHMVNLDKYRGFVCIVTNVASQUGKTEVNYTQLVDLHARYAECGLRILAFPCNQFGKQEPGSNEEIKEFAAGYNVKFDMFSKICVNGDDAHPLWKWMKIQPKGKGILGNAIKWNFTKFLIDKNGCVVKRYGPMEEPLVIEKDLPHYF
Department of Medical Biochemistry and Biophysics
Karolinska Institutet, Solna, Stockholm, Sweden
Selenoprotein glutathione peroxidases (GPX), like the ubiquitously expressed GPX1 and the ferroptosis modulator GPX4, enact their antioxidant activities by reducing hydroperoxides using glutathione. […] GPX1 and GPX4 inhibitors have thus shown promise as anti-cancer agents. Existing inhibitors are often promiscuous, or modulate GPX activity only indirectly, so novel direct inhibitors identified through screening against GPX1 and GPX4 could be valuable. Here, we developed optimized glutathione reductase (GR)-coupled GPX assays for the biochemical high-throughput screen (HTS) of almost 12,000 compounds with known mechanisms of action. Initial hits were triaged using a GR counter-screen, assessed for isoform specificity using a separate GPX2 assay, and were assessed for general selenocysteine-targeting activity using a thioredoxin reductase (TXNRD1) assay. With this suite of assays, we identified novel GPX1/GPX2- and GPX4-specific inhibitors and can here present a validated pipeline for future discovery research for selenoprotein-targeting agents.
SEQUENCE No. (e.g., 1, 2, 3, etc.); […] (e.g., Cells, Incubation, Reagent, etc.); VALUE; DESCRIPTION.
1; Reagent 1; 3 uL; 333.33 nM GPx4 enzyme or no enzyme control in 1536-well, black, solid Greiner assay plate.
2; Compound; 25 nL; Kalypsis pin tool (Wako USA) equipped with a 1536-well pin head.
3; Incubation; 30 min; room temperature.
4; Reagent 2; 1 uL; 500 nM GR, 5 mM GSH, 2.5 mM NADPH solution
5; Reagent 3; 1 uL; 2.5 mM CHP in 50% EtOH.
6; Detection; Fluorescence; ViewLux microplate reader, excitation 340 nm and emission 450 nm.
7; Incubation; 15 min; room temperature.
8; Detection; Fluorescence; ViewLux microplate reader, excitation 340 nm and emission 450 nm.
NOTES (numbers refer to Sequence numbers above)
1. 3 µL of 333.33 nM GPX4 and 0.016% BSA in assay buffer (50 mM Tris-HCl, 2 mM EDTA (pH 7.5), 150 mM NaCl) was added to columns 3-48 of 1536-well plates using a BioRAPTR Flying Reagent Dispenser (Let's Go Robotics (LGR), Carlsbad, CA). A no-enzyme control (0.01% BSA in TES assay buffer) was added to columns 1-2.
2. 25 nL, library and DMSO controls were added to each well with a pin tool (Kalypsys).
3. The assay plates were incubated for 30 minutes at room temperature.
4. 1 µL of master mix (500 nM glutathione reductase (GR), 5 mM reduced glutathione (GSH), 2.5 mM NADPH in assay buffer) was added.
5. 1 µL of cumene hydroperoxide (CHP) ([2.5 mM] in 50% EtOH) was then added within 5 minutes to initiate the reaction. Final concentrations were: 200 nM GPX4, 1 mM GSH, 0.5 mM CHP, 0.5 mM NADPH, 100 nM GR, 0.01% BSA.
6. Initial fluorescence readout (t=0) at 340/450 nm was measured using a ViewLux multimodal detector (PerkinElmer, Waltham, MA).
8. Endpoint fluorescence readout (t=15) at 340/450 nm was measured 15 min after room temperature incubation.
For `c1ccc2c(c1)Sc1ccccc1N2CC1CN2CCC1CC2` (stereo not given), the Potency result is “inactive”.

Consider `COc1ccc2c(C(=O)c3ccc(Cl)cc3)c(C)n(CC(=O)O)c2c1`, for which the Potency entry was “inactive”.

As for `CC(C)C(Br)C(=O)NC(N)=O` (stereo not given), the Potency entry is “inactive”.

In the case of `CC1=C2[C@H]3OC(=O)[C@@H](C)[C@@H]3CC[C@@]2(C)C=CC1=O`, the Potency entry was “inactive”.

Take `COc1ccc(CN2CCNCC2)c(OC)c1OC`: the Potency entry is “inactive”.

For `Cc1nnc2n1-c1sc(CCc3ccc(CC(C)C)cc3)cc1C(c1ccccc1Cl)=NC2C` (stereo not given), the Potency is 25.5 µM (active).

Regarding `CC#C[C@]1(O)CC[C@H]2[C@@H]3C[C@H](C)C4=CC(=O)CC[C@]4(C)[C@H]3CC[C@@]21C`, the Potency result was “inactive”.

Turning to `Cc1ccc([N+](=O)[O-])[c]2c1[O][Hg]2`, the Potency result was “inactive”.

Consider `CCCCCCCCC(=O)NCc1ccc(O)c(OC)c1`, for which the Potency result was “inactive”.

Consider `Nc1ccccc1C(=O)OCC(O)CO` (stereo not given), for which the Potency result is “inactive”.

As for `CN1C2CCC(C)(C)C1CC(OC(=O)C(O)(c1cccs1)c1cccs1)C2` (stereo not given), the Potency entry was “inactive”.

On to `CCC1(c2cccc(O)c2)CCCCN(C)C1` (stereo not given), for which the Potency result was “inactive”.

Consider `COc1ccc(C(=O)N2CCCC2=O)cc1`, for which the Potency result is “inactive”.

With `CC(Cc1ccccc1)NCCCCl` (stereo not given), the Potency result was “inactive”.

On to `C=CCOC(Cn1ccnc1)c1ccc(Cl)cc1Cl` (stereo not given), for which the Potency entry is “inactive”.

`NC(=O)CN1CCCC1=O`: the Potency result is “inactive”.

As for `C[C@@H]1CN(C2CCC(C#N)(c3ccc(F)cc3)CC2)CC[C@]1(C(=O)O)c1ccccc1` (stereo not given in full), the Potency entry is “inactive”.

For `CC(C(O)c1ccccc1)N(C)C/C=C/c1ccccc1` (stereo not given), the Potency entry was “inactive”.

Turning to `C=CCN1CC[C@]23CCCC[C@H]2[C@H]1Cc1ccc(O)cc13`, the Potency entry was “inactive”.

`Clc1ccc(CSC(Cn2ccnc2)c2ccc(Cl)cc2Cl)cc1` (stereo not given): the Potency entry was “inactive”.

Take `CC[C@H]1C[C@H]2[C@@H]3CCC4=CC(=O)CC[C@@H]4[C@H]3CC[C@]2(C)[C@H]1O`: the Potency entry was “inactive”.

In the case of `O=C(O)CCCCCCNC1c2ccccc2CCc2ccccc21`, the Potency entry was “inactive”.

In the case of `O=C1CN2CCOC2(c2ccccc2Cl)c2cc(Cl)ccc2N1` (stereo not given), the Potency entry was “inactive”.

As to `CCCCC1C(=O)NC(=O)N(C2CCCCC2)C1=O` (stereo not given), the Potency entry is “inactive”.

With `CN(C)C(=O)Oc1cc(OC(=O)N(C)C)cc(C(O)CNC(C)(C)C)c1` (stereo not given), the Potency entry is “inactive”.

Regarding `COC(=O)C1=CCCN(C)C1`, the Potency result was “inactive”.

`NC(=O)OCCCc1ccccc1`: the Potency result was “inactive”.

Turning to `N#Cc1nn(-c2c(Cl)cc(C(F)(F)F)cc2Cl)c(N)c1S(=O)C(F)(F)F` (stereo not given), the Potency entry was “inactive”.

With `CCOC(=O)c1ncn2c1CN(C)C(=O)c1c(I)cccc1-2`, the Potency result was “inactive”.

In the case of `CC1COC2(c3ccccc3Cl)c3cc(Cl)ccc3NC(=O)CN12` (stereo not given), the Potency result is “inactive”.

For the molecule `CNC(C)Cc1ccccc1OC` (stereo not given), the Potency entry is “inactive”.

In the case of `O=C(CCCN1CCC(n2c(=O)[nH]c3ccccc32)CC1)c1ccc(F)cc1`, the Potency result was “inactive”.

Consider `C#C[C@]1(O)C=C[C@H]2[C@@H]3CCC4=CC(=O)CC[C@@H]4[C@H]3CC[C@@]21CC`, for which the Potency entry was “inactive”.

With `C#C[C@]1(O)CC[C@H]2[C@@H]3CCC4=CC(=O)CCC4=C3C=C[C@@]21CC`, the Potency was 10 µM (active).

Consider `CCN(CC)Cc1nccn1-c1ccc([N+](=O)[O-])cc1C(=O)c1ccccc1Cl`, for which the Potency result was “inactive”.

As to `C[N+]1(C)[C@@H]2CC[C@H]1CC(OC(=O)C(CO)c1ccccc1)C2` (stereo not given in full), the Potency result was “inactive”.

As for `C[C@@H]1CC[C@H]2[C@@H](C)C(=O)O[C@@H]3O[C@@]4(C)CC[C@@H]1[C@]32OO4`, the Potency result is “inactive”.

`Clc1ccc(C(OCCN2CCCCC2)c2ccccc2)cc1` (stereo not given): the Potency entry was “inactive”.

In the case of `CCOC(=O)c1cncn1C(C)c1ccccc1` (stereo not given), the Potency entry was “inactive”.

As to `Cc1c(Cl)c(=O)oc2cc(OP(=O)(OCCCl)OCCCl)ccc12`, the Potency result is “inactive”.
